Results filed as inconclusive are left out. Activity calls are given as the source filed them. Unless noted, calls come from the whole dose curve; as a rule, active = well fitted curve in the direction sought with a large enough effect; inconclusive = small, poorly fitted or top-dose-only effect, or another doubt; inactive = no such curve, though single readings can be large; an effect the other way counts as inactive or inconclusive.
What was measured:
[1] = tested on: Zika virus NS2B-NS3 protease (unlinked complex); assay: Primary screen GU Rhodamine qHTS for Zika virus inhibitors: Unlinked NS2B-NS3 protease assay (AID 1347159); note: % is set by controls: 0 for no effect and ±100 for the full control effect; nearly all actives have a fitted effect of over 60% in size
Outline: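 In dose–response format, inhibition of unlinked protease (25 nM) was measured with 1.5 microM bis-peptide Rhodamine110 substrate. Aprotinin served as the intraplate control.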

[2] = tested on: Zika virus NS2B-NS3 protease (linked construct); assay: Primary screen NINDS Rhodamine qHTS for Zika virus inhibitors (AID 1347160); note: nearly all actives have a fitted effect of over 55% in size; for activity change, negative = inhibition: % is set by controls: 0 for no effect and ±100 for the full control effect
Outline: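 Each compound, titrated, sat 15 min with 25 nM linked protease before 1.5 microM Rhodamine110 substrate went in. Fluorescence gain over the next 15 min, in pH 8.0 Tris with Tween 20, gave Hill-fitted curves.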

[3] = biological target: Calcium and integrin-binding protein 1 (Homo sapiens) (UniProt Q99828); assay: Primary qHTS for Identification of Calcium Integrin Binding Protein 1 (CIB1) Competitor (AID 1508620);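 note: GST tagged CIB1 binding a fluorescein labelled alphaIIb integrin peptide tracer; top concentration of the series differs between compounds; % is set by controls: 0 for no effect and ±100 for the full control effect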
Outline: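 Fluorescence polarization competition: GST-tagged CIB1 (1 uM final) preincubated with compound 15 min at room temperature, then FITC-labelled alphaIIb peptide (100 nM final) added. After 15 min at room temperature, polarization read at Ex 480/Em 540.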

[4] = Primary fluorescence-based thiol-reactive (MSTI) qHTS assay for identification of artifact compounds. (AID 1845221); note: nearly all actives have a fitted effect of over 65% in size; note: potency is the fitted concentration of half-maximal effect;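 for activity change, negative = thiol reactive: thiol-reactive compounds lower the probe fluorescence signal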
Outline: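 Curve-fitted percent inhibition (4-parameter Hill) derived from fluorescence, Ex 525/Em 598 nm, scaled with Acetyl-MSTI and MSTI; 1 h incubation at room temperature.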

[5] = Primary redox qHTS assay for identification of artifact compounds. (AID 1845223);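 note: 0% = DMSO and 100% = reference compound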
Outline: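 Redox-cycling detection via DTT (250 uM final) oxidation coupled to Amplex Red (25 uM)/HRP (250 mU/mL) in HBSS. 15 min preincubation plus 30 min after DTT, room temperature. Ex/Em 525/598 nm; 4-parameter Hill fit against DMSO and 10 uM DA3003.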

[6] = tested on: CRL-7250; assay: qHTS assay to identify novel small-molecules to repurpose for Merkel cell carcinoma treatment (AID 1296009); settings: MCC and control cell lines, CellTiter-Glo viability, 72 h; series mostly up to 92 µM; note: nearly all actives have a fitted effect of over 60% in size
Outline: (§1)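 Dose-response viability screen; 72 hr exposure at 37 degree celsius; CellTiter-Glo added, 10 min room temperature, luminescence read; RLUs scaled between no-cell and DMSO wells.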

[7] = tested on: CAOV3; assay: Primary qHTS to identify gynecologic anti-cancer compounds using libraries of approved drugs and bioactive compounds (AID 1345084); settings: Gynecologic cancer cell panel viability, ATPlite luminescence, 48 h; series mostly up to 57.5 µM; note: nearly all actives have a fitted effect of over 55% in size; note: potency is the fitted concentration of half-maximal effect; for activity change, negative = cytotoxicity: % is set by controls: 0 for no effect and ±100 for the full control effect
Outline: (§2)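 Cytotoxicity screen measuring ATP content by luciferase luminescence. Each compound is applied at five concentrations for 48 h at 37 C with 5% CO2.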

[8] = tested on: JEG-3; assay: as above; settings: Gynecologic cancer cell panel viability, ATPlite luminescence, 48 h; series mostly up to 57.5 µM
Outline: as §2

[9] = tested on: SKOV3; assay: as above; settings: Gynecologic cancer cell panel viability, ATPlite luminescence, 48 h; series mostly up to 57.5 µM
Outline: as §2

[10] = biological target: Catechol O-methyltransferase (Homo sapiens) (UniProt P21964); assay: Confirmatory Screen for Target Class Profiling of Small Molecule Inhibitors of Methyltransferases (AID 1745852; calls by dose curve; note: potency is the fitted concentration of half-maximal effect; for activity change, negative = inhibition: % is set by controls: 0 for no effect and ±100 for the full control effect); settings: MTase-Glo luminescence, SAH detection, recombinant enzyme; measured here: COMT max response; stronger effect = lower value
[11] = biological target: Guanidinoacetate N-methyltransferase (Homo sapiens) (UniProt Q14353); assay: as above; settings: activity change, negative = inhibition: at 57.3 µM (top of the series) unless noted
[12] = biological target: Nicotinamide N-methyltransferase (Homo sapiens) (UniProt P40261); assay: as above; settings: MTase-Glo luminescence, SAH detection, recombinant enzyme; measured here: NNMT max response; stronger effect = lower value
[13] = P-glycoprotein substrates identified in KB-3-1 adenocarcinoma cell line, qHTS therapeutic library screen (AID 1346986); note: nearly all actives have a fitted effect of over 60% in size;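 note: potency is the fitted concentration of half-maximal effect; potency is for cytotoxicity meaning loss of cell viability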
Outline: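 In 1536-well format, 500 cells/well received pinned compound titrations and were incubated 72 h, 5% CO2. Viability was read by CellTiter-Glo; cytotoxic if AC50 < 10 uM and efficacy >50%.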

[14] = tested on: KB-3-1; assay: Cytotoxic Profiling of Annotated Libraries Using Quantitative High-Throughput Screening (AID 1296008); settings: Five cell lines viability, CellTiter-Glo ATP luminescence, 48-72 h; max response: stronger effect = lower value; note: nearly all actives have a fitted effect of over 60% in size; note: potency is the fitted concentration of half-maximal effect
Outline: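 Cells exposed to compounds for 48 or 72 hr at 37 degrees Celsius. Viability read as ATP-coupled luminescence with CellTiter-Glo after 10 min at room temperature.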

[15] = biological target: Cytochrome P450 2D6 (Homo sapiens) (UniProt P10635); assay: Cytochrome P450 family 2 subfamily D member 6 (CYP2D6) small molecule antagonists: luciferase biochemical (cell-free) qHTS assay (AID 1645840; active = well fitted curve in the direction sought with a large enough effect in the repeat runs; an effect the other way counts as inactive or inconclusive; note: nearly all actives have a fitted effect of over 55% in size; note: potency is the fitted concentration of half-maximal effect)
Outline: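 P450-Glo CYP2D6 system: proluciferin substrate converted by enzyme to luciferin, read by luminescence proportional to activity. Enzyme-substrate mix with compound 10 min at room temperature, then NADPH regeneration 1 h before detection reagent.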

[16] = biological target: Cytochrome P450 2C9 (Homo sapiens) (UniProt P11712); assay: Cytochrome P450 family 2 subfamily C member 9 (CYP2C9) small molecule antagonists: luciferase biochemical (cell-free) qHTS assay (AID 1645842; active = well fitted curve in the direction sought with a large enough effect in the repeat runs; an effect the other way counts as inactive or inconclusive; note: % is set by controls: 0 for no effect and ±100 for the full control effect; nearly all actives have a fitted effect of over 55% in size)
Outline: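 P450-Glo CYP2C9 system: proluciferin substrate with enzyme in mix containing 0.4% BSA, 10 min at room temperature, then NADPH regeneration solution added and incubated 1 h at 37C. Detection reagent stopped reaction; luminescence read after 20 min as RLU.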

[17] = Cytotoxicity counterscreen for inhibitors of SARS-CoV-2 cell entry (AID 1645845; calls by dose curve; note: % is set by controls: 0 for no effect and ±100 for the full control effect; nearly all actives have a fitted effect of over 50% in size)
Outline: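 Counterscreen run in the same HEK293-ACE2 line as the pseudotyped-particle entry assay, without particles. Viability after 48 h at 37 C was read as ATP luminescence, scaled between cell-containing and cell-free wells.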

[18] = qHTS drug screen for cell cycle checkpoint inhibitors in PARPi-resistant BRCA-mutant ovarian cancer cell lines. (AID 1963452; calls by dose curve); settings: PEO1/OlaR viability, CellTiter-Glo luminescence, 96 h, stronger effect = lower value
Outline: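 PEO1, PEO4 and PEO1/OlaR ovarian cancer cells, 600 per well, exposed 96 h at 37C to a dilution series. Viability read by CellTiter-Glo luminescence, normalized to DMSO and empty wells; activity summarized as Z-AUC.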

[19] = tested on: HACAT; assay: qHTS assay to identify novel small-molecules to repurpose for Merkel cell carcinoma treatment (AID 1296009); settings: MCC and control cell lines, CellTiter-Glo viability, 72 h; at 44.8 µM (top of the series) unless noted; note: nearly all actives have a fitted effect of over 60% in size
Outline: as §1

Chain of Calcium and integrin-binding protein 1 (Homo sapiens) (Q99828 whole entry, looked up): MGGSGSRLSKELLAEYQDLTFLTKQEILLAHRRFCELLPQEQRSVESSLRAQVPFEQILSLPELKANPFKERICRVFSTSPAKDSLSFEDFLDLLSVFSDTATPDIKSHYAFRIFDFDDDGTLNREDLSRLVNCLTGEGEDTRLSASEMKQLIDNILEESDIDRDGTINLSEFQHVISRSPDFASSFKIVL
Chain of Nicotinamide N-methyltransferase (Homo sapiens) (P40261 whole entry, looked up): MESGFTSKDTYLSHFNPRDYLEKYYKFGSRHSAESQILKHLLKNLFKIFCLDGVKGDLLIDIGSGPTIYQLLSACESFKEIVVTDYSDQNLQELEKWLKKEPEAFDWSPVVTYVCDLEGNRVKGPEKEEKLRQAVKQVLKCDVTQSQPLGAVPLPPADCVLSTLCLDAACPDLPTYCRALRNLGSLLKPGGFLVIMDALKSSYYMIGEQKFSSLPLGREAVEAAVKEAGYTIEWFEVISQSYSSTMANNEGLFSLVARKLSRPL
Chain of Catechol O-methyltransferase (Homo sapiens) (P21964 whole entry, looked up): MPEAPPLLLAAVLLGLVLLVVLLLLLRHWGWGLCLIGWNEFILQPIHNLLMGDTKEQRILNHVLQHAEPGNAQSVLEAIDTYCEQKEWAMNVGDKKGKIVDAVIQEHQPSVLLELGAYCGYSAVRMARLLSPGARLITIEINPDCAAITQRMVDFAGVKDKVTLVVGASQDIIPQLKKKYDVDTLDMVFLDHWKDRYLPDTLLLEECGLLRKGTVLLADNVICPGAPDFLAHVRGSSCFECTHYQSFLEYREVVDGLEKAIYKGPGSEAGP
Chain of Cytochrome P450 2D6 (Homo sapiens) (P10635 whole entry, looked up): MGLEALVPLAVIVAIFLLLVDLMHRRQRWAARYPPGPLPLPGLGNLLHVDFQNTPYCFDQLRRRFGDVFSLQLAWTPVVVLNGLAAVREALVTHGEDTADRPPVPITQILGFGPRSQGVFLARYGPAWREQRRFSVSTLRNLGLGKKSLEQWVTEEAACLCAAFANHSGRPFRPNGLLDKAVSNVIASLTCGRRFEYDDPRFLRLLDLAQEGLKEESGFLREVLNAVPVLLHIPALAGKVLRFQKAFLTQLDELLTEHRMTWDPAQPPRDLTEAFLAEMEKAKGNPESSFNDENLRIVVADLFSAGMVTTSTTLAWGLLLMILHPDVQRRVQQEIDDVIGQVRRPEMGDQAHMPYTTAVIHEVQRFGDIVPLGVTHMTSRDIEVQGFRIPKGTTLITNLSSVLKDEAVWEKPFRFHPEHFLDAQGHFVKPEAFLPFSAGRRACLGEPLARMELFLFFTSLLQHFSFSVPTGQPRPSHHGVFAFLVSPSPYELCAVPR
Chain of Cytochrome P450 2C9 (Homo sapiens) (P11712 whole entry, looked up): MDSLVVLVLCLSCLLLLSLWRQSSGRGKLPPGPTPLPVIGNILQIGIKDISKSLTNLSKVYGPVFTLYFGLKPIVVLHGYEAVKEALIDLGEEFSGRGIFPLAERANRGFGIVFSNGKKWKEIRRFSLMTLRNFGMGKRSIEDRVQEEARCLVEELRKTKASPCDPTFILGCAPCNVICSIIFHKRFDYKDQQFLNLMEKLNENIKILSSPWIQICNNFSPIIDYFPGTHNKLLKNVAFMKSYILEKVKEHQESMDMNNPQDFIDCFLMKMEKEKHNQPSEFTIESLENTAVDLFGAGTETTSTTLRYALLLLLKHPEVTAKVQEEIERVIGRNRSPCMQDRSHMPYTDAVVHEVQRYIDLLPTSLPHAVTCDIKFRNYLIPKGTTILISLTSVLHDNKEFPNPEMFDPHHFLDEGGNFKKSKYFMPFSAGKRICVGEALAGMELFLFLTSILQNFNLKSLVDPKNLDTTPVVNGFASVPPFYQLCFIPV

C[C@]12CCC(=O)C=C1CC[C@@H]1[C@@H]2[C@@H](O)C[C@]2(C)C(=O)CC[C@@H]12
inactive: Potency [1] | Potency [2] | Potency [3] | Potency [4] | Potency [5] | Potency [6] | Potency [7] | Potency [8] | Potency [9]

C[C@H]1O[C@@H](O[C@H]2CC[C@]3(CO)C4CC[C@]5(C)[C@@H](C6=CC(=O)OC6)CC[C@]5(O)[C@@H]4CC[C@H]3C2)[C@H](O)[C@H](O)[C@@H]1O[C@@H]1O[C@H](CO)[C@@H](O)[C@H](O)[C@H]1O (some centres undefined)
-7.07%: activity [12]
inactive: Potency [3] | Potency [5]
active: Potency [4] 3.16 µM | Potency [9] 2.82 µM
-90%: activity [10]
-0.722% [at 19.1 µM]: activity change, negative = inhibition [11]

C[C@]12CC[C@H](O)C[C@@H]1CC[C@@H]1[C@@H]2CC[C@]2(C)C(=O)CC[C@@H]12
inactive: Potency [13] | Potency [1] | Potency [2] | Potency [3] | Potency [4] | Potency [5] | outcome [14] | Potency [7] | Potency [8] | Potency [9]

N#Cc1cn([C@@H]2O[C@H](CO)[C@H](O)[C@@H]2O)c2ncnc(N)c12
-89.8%: activity [12]
active: Potency [11] 38.3 µM | Potency [14] 36.6 nM
-98.2%: activity [10]
inactive: Potency [1] | Potency [2] | Potency [15] | Potency [16]

C[C@H]1CCC/C=C/C2C[C@H](O)C[C@H]2[C@H](O)/C=C/C(=O)O1 (some centres undefined)
active: Potency [13] 146 nM | Potency [7] 316 nM | Potency [8] 891 nM
inactive: Potency [2] | Potency [3] | Potency [17] | Potency [4] | Potency [5] | Z-AUC [18] -0.883
-1.19: Z-AUC ([18]; measured here: PEO1 parental Z-AUC)
-1.2: Z-AUC ([18]; measured here: PEO4 Z-AUC)

CCCCN1[C@@H]2CC[C@H]1CC(OC(c1ccc(F)cc1)c1ccc(F)cc1)C2 (some centres undefined)
0.354%: activity [10]
-14%: activity [12]
inactive: Potency [1] | Potency [2] | Potency [4] | Potency [8]
active: Potency [15] 169 nM
0%: activity change, negative = inhibition [11]

C[C@@H]1C[C@@H](O)[C@]2(O)O[C@@H]3C[C@@]4(C=O)C(CC[C@@H]5C4CC[C@]4(C)[C@@H](C6=CC(=O)OC6)CC[C@]54O)C[C@H]3O[C@@H]2O1 (some centres undefined)
inactive: Potency [1] | Potency [2] | Potency [3] | Potency [5] | Potency [8]
active: Potency [14] 100 nM

Cc1cccc(NC(=O)N[C@H]2CN(C)c3ccccc3C(c3ccccc3)=N2)c1
inactive: Potency [1] | Potency [2] | Potency [3] | Potency [4] | Potency [5] | outcome [19] | Potency [7] | Potency [8] | Potency [9]

C[C@@H]1C[C@@H](O)[C@]2(O)O[C@@H]3C[C@@]4(C=O)C(CC[C@@H]5C4CC[C@]4(C)[C@@](O)(C6=CC(=O)OC6)CC[C@]54O)C[C@H]3OC2O1 (some centres undefined)
active: Potency [4] 9.22 µM
inactive: Potency [2] | Potency [3] | Potency [5]

Nc1ncnc2c1ncn2[C@@H]1O[C@@H]2COP(O)(=S)O[C@H]2[C@H]1O (some centres undefined)
inactive: activity change, negative = inhibition [1] 2.11% [at 19.1 µM] | Potency [3] | activity change, negative = thiol reactive [4] -11.9% [at 11.5 µM] | redox activity (% of DA3003) [5] -10% [at 11.5 µM] | max response [14] -0.196% | activity change, negative = cytotoxicity [7] 2.86% [at 11.6 µM] | activity change, negative = cytotoxicity [8] 6.35% [at 11.6 µM] | activity change, negative = cytotoxicity [9] 33.4% [at 11.6 µM]

C=C(C)[C@@H]1[C@H]2OC(=O)[C@H]1[C@]1(O)C[C@H]3O[C@]34C(=O)O[C@H]2[C@]14C
inactive: Potency [13] | Potency [2] | Potency [3] | Potency [4] | Potency [5] | outcome [14] | Potency [6] | Potency [7] | Potency [8] | Potency [9]

C[C@@]1(CO)[C@H](O)CC[C@@]2(C)[C@H]1CC[C@H]1C[C@@H]3C[C@@]12CC[C@]3(O)CO
inactive: Potency [3] | Potency [4] | Potency [5] | Potency [7] | Potency [8]

CN1Cc2c(ccc3c2OCO3)[C@@H]2[C@H]1c1cc3c(cc1C[C@@H]2O)OCO3
active: Potency [14] 2860 nM
inactive: Potency [1] | Potency [3] | Potency [5]

Reference: PubChem BioAssay (NCATS)
